Results on 113 molecules are retold here after ChEMBL document CHEMBL4513216, “Probing the Open Global Health Chemical Diversity Library for Multistage-Active Starting Points for Next-Generation Antimalarials” (ACS Infect Dis, 2020).

Out of some 69,000 compounds screened, about 8,600 (12%) showed an effect of 50% or more. What follows is part of a selection rich in strong results, with near analogues and random picks from the rest.

The test system of this test is Plasmodium berghei. The test is described as follows: Screen against P. berghei liver stage (PbLuc), transformed with Luciferase, at 10uM. As to conditions: tested at 10 uM. In kind it is functional, HepG2.
Consider `c1cncc(N2CCOCC3(CCCN(c4nncs4)C3)C2)c1` (stereo not drawn), for which the INHIBITION is 43.2%. Consider `CC(C(=O)N1CCc2ccccc2C1)N(C)Cc1cscn1` (stereo not drawn), for which the INHIBITION stood at 32.9%. For `CN(CCCO)c1nc(-c2ccc(C(N)=O)cc2)nc2c1CCNC2` the value was -3.3%; for `Cc1ccoc1C(=O)N1CCn2nnc(COc3cccnc3)c2C1`, 17.1%. The value for `CS(=O)(=O)NCC(Cc1cccc(F)c1)N1CCNC1=O` (stereo not drawn) was 15.7%; that for `CCc1ccc(CN2C[C@H](OCC(=O)N(C)C)[C@H]3COC[C@H]32)o1` was 26.5%; that for `CCC(C)NC(=O)CS(=O)(=O)Cc1nc(-c2cccs2)no1` (stereo not drawn) was 46.4%. The value for `Cn1cc(C(=O)NCC2CCN(C(=O)NC3CCCCC3)CC2)cn1` was -3.7%; that for `COc1cccc(CCC2CCCCN2)c1` (stereo not drawn) was 36%; that for `CN(Cc1ccc(Cl)c(Cl)c1)C(=O)CNC(N)=O` was -36.3%. In the case of `Cc1nsc(N2CCN(C(=O)Nc3cccc(C#N)c3)CC2)n1`, the INHIBITION is 37.2%.

As to `Cc1cccc(-c2nc(CNC3CCc4ncnn4C3)no2)c1` (stereo not drawn), the INHIBITION came out at 23.7%.

On to `CN(CCNS(C)(=O)=O)C(=O)c1ccc(Cl)c(Cl)c1`, for which the INHIBITION is 66.5%.

Take `CCOc1cccc(C(=O)N2C[C@@H]3CC[C@H]2CN(C(=O)C2CCC2)C3)c1`: the INHIBITION was 27.6%. For `Cc1ncc2c(n1)CN(Cc1nc(Cc3ccccc3)no1)CC2`, the INHIBITION is recorded as 41.2%. `Cc1nc(-c2cccc(N3CCC(N[C@@H]4CCOC4)CC3)c2)cs1`: the INHIBITION is given as 44.1%. `CCOc1ncccc1CNC(=O)Nc1ccc(OC)c(OC)c1`: the INHIBITION was -49.5%.

`O=C(CSCCN1CCOCC1)N1CCc2ccccc2C1`: the INHIBITION was 76%.

With `Cn1cc(CN2CCCC3(CCN(C(=O)c4ccccn4)C3)C2)cn1` (stereo not drawn), the INHIBITION was found to be 11.3%.

As for `N#Cc1cn(C2CC2)c(=O)n(CC(O)c2ccc(Cl)cc2)c1=O` (stereo not drawn), the INHIBITION is given as 9.1%.

As to `CCN1C(=O)CCCC12CCCN(C(=O)c1cnccn1)C2` (stereo not drawn), the INHIBITION was found to be 27.4%. The value for `CC(=O)Nc1ccc(Cl)c(C(=O)N(C)C(C)c2nccs2)c1` (stereo not drawn) was 61%; that for `CCc1cnc(N2C[C@@H]3[C@@H](C(=O)N(C)C)CCS(=O)(=O)[C@@H]3C2)nc1` was 36.7%.

With `O=C(CSc1ccccc1)N1C[C@@H]2CC[C@H]1CN(Cc1ccncc1)C2`, the INHIBITION was 10.4%. For `Cc1nnc(-c2cccc(N3CCC(NC4CCSC4)CC3)c2)s1` (stereo not drawn) the value was 18.9%; for `Cn1cc(CN2CC[C@@H]3[C@@H](CO[C@H]3CNC(=O)c3ccco3)C2)cn1`, -16.9%; for `O=C(c1ccc(C2CCCO2)s1)N1CCOCC1` (stereo not drawn), -48.4%. For `COc1ccccc1CC(=O)NC(C)c1nc2cccnc2n1C(C)C` (stereo not drawn) the value was -29.8%. The value for `CCO[C@H]1CN(C(=O)c2ccnnc2)[C@@H]2COC[C@H]12` was 13.6%; that for `NC(=O)CN1CCCC1c1cncc(Oc2ccc(Cl)cc2)n1` (stereo not drawn) was 13.5%; that for `N#CCCn1nc(C(F)(F)F)c2c1CCCC2` was 42.6%.

`Clc1cccc(-n2cnnn2)c1N1CCCCC1`: the INHIBITION came out at 67.3%. As for `COc1cc(CN(C)C(=O)NCCNC(=O)C2CC2)ccc1SC`, the INHIBITION was 52.9%. In the case of `COc1ccc(CNCC2CN(C3CC3)CCO2)cc1C` (stereo not drawn), the INHIBITION came to 10.2%. For `CC(=O)N1CCOCC2(CCN(Cc3ccc(C)s3)CC2)C1` the value was 20.2%; for `CN1CCCC1CNC(=O)CCOc1ccc(Br)cc1` (stereo not drawn), 22.983%; for `CC(=O)N1CCc2c(nc(-c3cccnc3)nc2N(C)CC(O)CO)C1` (stereo not drawn), -31.4%. The value for `c1ccc2cc(OCCCN3CCn4c(nnc4C4CC4)C3)ccc2c1` was 35.9%; that for `CCN(CC)CC1CN(CCc2ccccc2)Cc2nccn2C1` (stereo not drawn) was 0.139%. The value for `O=C(Cc1ccccn1)N1C[C@H](OCc2cccnc2)[C@H]2COC[C@H]21` was -31%; that for `COc1ccc(CN2CCN(C(=O)c3ccc(C)n3C)CC2)cc1` was 46.2%.

In the case of `CC(C)(CCS(C)(=O)=O)CNC(=O)NC1CCCCC1(C)C` (stereo not drawn), the INHIBITION is listed as -11.1%.

Regarding `Cc1cc(NC(=O)CN2CCOC(CN(C)C)C2)n(C)n1` (stereo not drawn), the INHIBITION worked out at 4.35%. For `CSc1ccc(C(=O)C2CCCN(C(=O)CCCn3cncn3)C2)cc1` (stereo not drawn) the value was 22.2%; for `CCCC1c2cccn2CCN1C(=O)Cn1cnc2sc(C)cc2c1=O` (stereo not drawn), 11.35%. For `CCc1n[nH]c(C2CN(C(=O)CCn3ccccc3=O)CCO2)n1` (stereo not drawn) the value was -22.9%; for `COc1cc(OC)cc(C(=O)N2CCOCC2c2[nH]ncc2C)c1` (stereo not drawn), 46.25%. `CS(=O)(=O)N1CCN(c2cc(-n3cccc3)ncn2)CC1`: the INHIBITION is given as 38.3%. The value for `Cc1noc(C)c1C(C)C(=O)N1CCCN(Cc2cscn2)CC1` (stereo not drawn) was 21.08%; that for `Cc1nc(COCc2nc3c(o2)CN(C(=O)c2ccc[nH]2)C3)cs1` was -13.9%; that for `Clc1ccc2[nH]c3c(c2c1)CCCC3c1nn[nH]n1` (stereo not drawn) was 30.2%. As to `CN(CCC#N)C(=O)CN1CCCC1c1cccs1` (stereo not drawn), the INHIBITION amounted to -85%.

In the case of `O=C(Nc1ccc(Br)cc1F)c1ccc(N2CCOCC2)nn1`, the INHIBITION was found to be 52.3%. As to `O=C(c1ccc(S(=O)(=O)NCC(F)F)cc1)N1CC[C@H]2CNC[C@H]21`, the INHIBITION is 43.7%.

Regarding `Cc1ccc(N2CCN(C(=O)CN3C[C@H]4CC[C@@H]3C4)CC2=O)cc1`, the INHIBITION is listed as 32.1%. The value for `O=C(CC1CCN(c2cccnn2)CC1)Nc1nncs1` was 31.3%. The value for `CC(=O)NCC(=O)N1CCn2cc(CN3CCCCC3)nc2C1` was 68.8%. With `COc1cccc(CNC(C)c2ccc(-n3ccnc3)cc2)c1O` (stereo not drawn), the INHIBITION is listed as 43.4%. The value for `CO[C@H]1CCN(Cc2cnn(C)c2)[C@@H]2CN(Cc3cccnc3)C[C@H]12` was 0%.

Turning to `NC(=O)C1CCN(c2nc3nccc(-c4ccccn4)c3c(=O)[nH]2)CC1`, the INHIBITION worked out at 2.37%. For `O=C(NCCc1c[nH]cn1)c1n[nH]c2c1CCC2` the value was -11.1%; for `O=C(c1ccnnc1)N1CCN(Cc2cccnc2)c2ncccc2C1`, -39.9%; for `Cc1ccc(C(N)c2cccs2)cc1` (stereo not drawn), 61.5%. For `CN1CC(=O)N(c2ccsc2)CC12CCN(S(C)(=O)=O)C2` (stereo not drawn), the INHIBITION amounted to -12.2%.

Turning to `COc1ccc(NC(=O)N(CC2CCOC2)C2CC2)cn1` (stereo not drawn), the INHIBITION is 12.85%. With `CN1C(=O)CCc2cc(NC(=O)C3CC(=O)N(CC4CC4)C3)ccc21` (stereo not drawn), the INHIBITION turned out to be -5.57%.

As to `CCCN1CCCn2nc(CNS(=O)(=O)c3cnn(CC)c3)cc2C1`, the INHIBITION is recorded as 29.1%. For `CCn1ncc(S(=O)(=O)NC2(CN3CCOCC3)CCCCC2)c1C` the value was 32.8%. The value for `c1cnn(CC2CCCN2Cc2ccc(-n3cccn3)cc2)c1` (stereo not drawn) was 41.2%. The value for `CN(C)c1cccc(C(=O)N2C[C@@H]3CC[C@H]2CN(C(=O)C2CCC2)C3)c1` was 50.3%; that for `NC(=O)c1cc(C2CCCN(C(=O)CCc3ccncc3)C2)n[nH]1` (stereo not drawn) was -51.5%. Consider `CN(CCC#N)C(=O)CN(C1CC1)C1CCc2ccccc21` (stereo not drawn), for which the INHIBITION amounted to -4.15%.

On to `CCS(=O)(=O)N1CCO[C@H]2[C@H](Oc3ncccc3F)CC[C@@H]21`, for which the INHIBITION is given as 17.4%.

For `O=C(NCC(=O)N1CCCc2ccccc21)c1c(O)cc(F)cc1F`, the INHIBITION is listed as 80.6%. For `Cc1csc2nc3n(c(=O)c12)CCN(C(=O)c1ccncc1)CC3` the value was 56.9%; for `COCCCS(=O)(=O)N1CCN(Cc2cccn2C)CC1`, 51.1%. The value for `NC(=O)c1ccc(NC(=O)c2ccncc2Cl)cn1` was 13.8%; that for `Cn1cc(-c2cnc(N3CCCC3)nc2)cc1C(=O)N1CCOCC1` was -18.4%. For `CCC(=O)NC(Cc1cc(N(C)C)nc(C2CC2)n1)c1ccccc1` (stereo not drawn) the value was 33.8%; for `Cc1cnn(CC(C)NCc2nc(-c3ccsc3)oc2C)c1` (stereo not drawn), -7.31%; for `COc1c(CNCCNC(=O)c2ccccc2)c(C)nn1C`, 15.3%. Consider `Cc1nc(N2CC[C@@H](NC(=O)c3cnccn3)[C@H](O)C2)c2ccsc2n1`, for which the INHIBITION came out at 85.1%.

For `CC(=O)NCCNC(=O)c1ccc(C)c(-n2cccc2)c1`, the INHIBITION worked out at 10.7%. For `Cc1cccc(C(C)NCC2CCS(=O)(=O)CC2)c1` (stereo not drawn) the value was 64.4%. Regarding `O=C1NC2(CCN(c3ncccn3)CC2)CC1c1cccnc1` (stereo not drawn), the INHIBITION is 17.1%. For `OCc1cc2ccccc2nc1NC1CC=CC1` the value was 62.8%; for `Cn1nnnc1SCCC(=O)NCC1Cc2ccccc2O1` (stereo not drawn), -0.554%. For `CCC1CN(c2ncnc3nc[nH]c23)CCO1` (stereo not drawn), the INHIBITION is -2.03%. For `NC(=O)c1cncc(Oc2cccc(CN3CCCC3)c2Cl)n1` the value was 24.4%.

As for `Cc1ccccc1C(=O)NC1CCN(Cc2ncc(C(C)(C)C)o2)CC1`, the INHIBITION came out at 66.1%.

For `COCCNC(=O)Cn1cc(OCc2ccc(F)cc2)c(=O)cc1CO`, the INHIBITION is given as 26.9%. For `O=C(NC[C@H]1C[C@@H]2CN(C(=O)c3ccno3)C[C@@H]2O1)C1CCC1` the value was 70.4%; for `CCOC(=O)CNC(=O)N1CCCC(CNC(=O)c2ccco2)C1` (stereo not drawn), 3.73%; for `CCc1[nH]c2c(CNc3cncc(C(=O)OC)n3)cc(C)cc2c1C`, 45%. For `CC(=O)Nc1nc(CN2CCCCC2Cn2cccn2)cs1` (stereo not drawn) the value was -15.8%; for `O=S(=O)(N1CCC(n2cccc2)CC1)N1CCCC1c1ccco1` (stereo not drawn), 66.1%; for `CC(C)C1COC2(CCN(Cc3ccco3)CC2)C1` (stereo not drawn), -2.35%.

For `O=C(c1cc(-c2ccco2)cs1)N1CCCC1`, the INHIBITION worked out at -12.2%.

In the case of `COc1cn(CC(N)=O)c(CSc2nc(C)cc(C)n2)cc1=O`, the INHIBITION is recorded as 24%.

As for `C=C(C)COc1ccccc1C(=O)NCCc1cc(O)nc(C)n1`, the INHIBITION is listed as 41.3%.

Consider `COCCOCC(=O)NCc1ccc(N(C)C)nc1`, for which the INHIBITION is reported as 26.1%. The value for `N#CCCn1cnc2c(F)cc(Br)cc2c1=O` was 53.9%. The value for `CSc1nc(N)c2c(n1)N=C1COC(=O)C1C2c1cccc(O)c1` (stereo not drawn) was 25.1%; that for `CC(CCNC(=O)N1CCC1)N(C)C(=O)OC(C)(C)C` (stereo not drawn) was 8.18%. Regarding `CCN1CC(COc2ccccc2)Oc2ncccc2S1(=O)=O` (stereo not drawn), the INHIBITION was 13.9%. The value for `CC(C)n1nc2c(cc1=O)CN(Cc1nc3ccccc3o1)CC2` was 26.5%; that for `CN(Cc1cccs1)C(=O)CN1CCCC1Cn1cncn1` (stereo not drawn) was 23.5%; that for `c1coc(CN2Cc3ccnn3CC(COCC3CC3)C2)c1` (stereo not drawn) was -47%. For `CO[C@H]1CN(C(=O)c2ccc3oc(C)cc3c2)C[C@@]12CCCO2` the value was 63.4%. The value for `COc1ccccc1CC(=O)N1CCCC(c2cc(C)[nH]n2)C1` (stereo not drawn) was -24.2%.

Regarding `O=C(C[C@@H]1COC[C@H]2CN(C(=O)c3ccccn3)C[C@@H]12)N1CCCC1`, the INHIBITION was found to be 6.72%.

For `CC(C)(C)Cc1nnc(NCc2ccsc2)o1`, the INHIBITION is 53.4%.

As to `COCCN(C)C[C@H]1C[C@H](CO)CN(C(=O)c2ccn(C)c(=O)c2)C1`, the INHIBITION was 11.7%.
